Data published in PubChem BioAssay (Tox21).
Values joined by “and” are separate entries in the source; they are usually repeats but may differ in a detail not shown here. Equal entries are not always repeated. Inconclusive results are not listed. Active and inactive are the calls of the source. Calls follow the shape of the dose curve; as a rule, active = well fitted inhibition curve with a large enough effect in the repeat runs; inconclusive = weak or mixed curves; inactive = no such curve, though single readings can be large or run the other way.

Molecular target: Cytochrome P450 1A2 (Homo sapiens) (UniProt P05177)
Assay: Cytochrome P450 Family 1 Subfamily A Member 2 (CYP1A2) small molecule antagonists: luciferase reporter qHTS assay (AID 1671199); also: nearly all actives have a fitted effect of over 50% in size
Conditions: P450-Glo CYP1A2 enzyme, luciferin luminescence, 1 h; series mostly up to 53 µM
Text: National Center for Advancing Translational Sciences [NCATS]
U.S. Environmental Protection Agency [EPA]
National Institutes of Environmental Health Sciences [NIEHS]
National Toxicology Program [NTP]
U.S. Food and Drug Administration [FDA]
Cytochrome P450 (CYP) enzymes are membrane-bound hemeproteins that play a key role in metabolism of drugs and xenobiotics. Evaluation of the effect of chemicals on CYP isozymes is useful to minimize the adverse drug reactions and toxicities in drug development process. Tox21 chemicals were tested for their effect on CYP enzyme activities by using P450-Glo (TM) screening systems (Promega Corporation, Madison, WI). These systems provide a luminescent method containing proluciferin substrates and are converted to luciferin products by CYP isozymes. The luciferin products formed are detected with a luciferin detection reagent, and the amount of light produced is proportional to CYP activity. P450-Glo (TM) CYP1A2 screening system (Catalog. No. V9770) was used to detect the compounds that interfere in CYP1A2 activity. The positive control compound used for CYP1A2 assay is furafylline (Sigma-Aldrich, St. Louis, MO).
Tox21 Assay Protocol Summary:
Two ul of enzyme-substrate mix was dispensed into medium binding white/solid 1536-well plates (Greiner Bio-One North America Inc., Monroe, NC) using a BioRaptr Flying Reagent Dispenser (FRD, Beckman Coulter, Brea, CA). Compounds dissolved in DMSO and positive control (furafyllline) were transferred to the assay plates at 23 nl using a Pintool station (Wako, San Diego, CA). The assay plates were incubated at room temperature for 10 min. Then 2 ul of NADPH regeneration solution was added to each well of the assay plates using an FRD and incubated at room temperature for 1 h. The reaction was stopped by adding 4 ul of detection reagent using an FRD and after 20 min incubation at room temperature the luminescence signal was measured using a ViewLux plate reader (Perkin Elmer, Shelton, CT). Data were expressed as relative luminescence units.
Potency is read from the fitted curve at half-maximal effect.

Cytochrome P450 1A2 (Homo sapiens), sequence (P05177 whole entry, looked up): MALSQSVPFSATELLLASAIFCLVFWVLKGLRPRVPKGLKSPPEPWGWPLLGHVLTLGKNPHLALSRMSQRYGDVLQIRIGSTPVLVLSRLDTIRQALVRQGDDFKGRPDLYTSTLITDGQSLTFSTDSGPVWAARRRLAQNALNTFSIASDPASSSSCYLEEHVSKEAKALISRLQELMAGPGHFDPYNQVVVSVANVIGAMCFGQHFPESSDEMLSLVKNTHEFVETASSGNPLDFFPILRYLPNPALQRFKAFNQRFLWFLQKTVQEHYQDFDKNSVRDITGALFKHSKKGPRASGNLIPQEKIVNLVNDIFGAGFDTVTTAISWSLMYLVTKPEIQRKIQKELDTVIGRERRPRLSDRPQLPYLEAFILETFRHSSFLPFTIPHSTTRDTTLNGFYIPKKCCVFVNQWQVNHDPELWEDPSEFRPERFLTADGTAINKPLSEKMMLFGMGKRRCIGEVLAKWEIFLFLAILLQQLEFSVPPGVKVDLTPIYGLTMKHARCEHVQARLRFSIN

SMILES	Potency
COc1ccc(-c2ccc3cc(C(=O)O)ccc3c2)cc1C12CC3CC(CC(C3)C1)C2	inactive
CC(C)=CCOc1ccc(/C=C/C(=O)c2ccc(OCC=C(C)C)cc2OCC(=O)O)cc1	inactive
O=c1[nH]sc2cc(Cl)ccc12	24.5 µM (active)
Cc1cc(=O)oc2cc(N(C)C)ccc12	6.33 µM (active)
CCCCC(CC)COP(=O)(O)OCC(CC)CCCC (stereo not given)	inactive
NC(=O)N1C(=O)C(C(=O)c2cc(Cl)cs2)c2cc(F)c(Cl)cc21 (stereo not given)	17.8 µM (active)
CN(C)[C@@H]1C(=O)C(C(N)=O)=C(O)[C@@]2(O)C(=O)C3=C(O)c4c(O)cccc4C[C@H]3C[C@@H]12	inactive
Nc1ccccc1O	15.7 µM (active)
Cc1cc(O)c(C(C)(C)C)cc1Sc1cc(C(C)(C)C)c(O)cc1C	39.8 µM (active)
CC(C)CCCCCCCCCCCCCCC(=O)O	inactive
CC(C)(C)C(=O)OCOC(=O)[C@@H]1N2C(=O)[C@@H](NC(=O)[C@H](N)c3ccccc3)[C@H]2SC1(C)C	inactive
CCCC/C=C/CCCCO	inactive
CC(=O)OCC(C)OC(C)=O (stereo not given)	inactive
CCCCCCCCOc1ccccc1C(=O)Nc1ccc(C(=O)OCC[N+](C)(CC)CC)cc1	inactive
CCCCCCCCCCCCc1ccc(O)cc1	22.4 µM (active)
NC(=O)NS(=O)(=O)c1ccc(N)cc1	inactive
Cc1cc(O)c(C(C)(C)C)cc1C(C)(C)C	35.6 µM (active)
COc1cccc2c1C(=O)c1c(O)c3c(c(O)c1C2=O)C[C@@](O)(C(=O)CO)C[C@@H]3O[C@H]1C[C@H](N)[C@H](O[C@@H]2CCCCO2)[C@H](C)O1	inactive
CN(C)[C@@H]1C(=O)C(C(N)=O)=C(O)[C@@]2(O)C(=O)C3=C(O)c4c(O)ccc(Cl)c4[C@@H](O)[C@H]3C[C@@H]12	inactive
COc1cc(-c2nc(NC(=O)c3cc4cc(C)cc(C)c4n3CC(=O)O)sc2CCC2CCCCC2)c(OC)cc1Cl	inactive

SMILES	Potency
OCc1c[nH]c2ccccc12	29.1 µM (active)
Nc1c2ccccc2nc2ccccc12	1.25 µM (active) and 2.45 µM (active)
CSc1ccc(/C=C2/C(C)=C(CC(=O)O)c3cc(F)ccc32)cc1	15.5 µM (active)
N=C1C=CC(=C(c2ccc(N)cc2)c2ccc(N)cc2)C=C1	35.6 µM (active)
NNc1nc(-c2ccc(N)cc2)cs1	35.6 µM (active)
Nc1c(Cl)cc(Cl)cc1Cl	15.7 µM (active)
Fc1ccc([C@@H]2CCNC[C@H]2COc2ccc3c(c2)OCO3)cc1	12.9 µM (active)
CC(C)(C)c1ccc(C(=O)O)cc1	inactive
CCCCC(CC)COC(=O)c1ccccc1C(=O)O (stereo not given)	54.2 µM (active)
CCOC(=O)O[C@]1(C(=O)OCCl)CC[C@H]2[C@@H]3CCC4=CC(=O)C=C[C@]4(C)[C@H]3[C@@H](O)C[C@@]21C	inactive
CCOc1nc2cccc(C(=O)OC(C)OC(=O)OC3CCCCC3)c2n1Cc1ccc(-c2ccccc2-c2nn[nH]n2)cc1 (stereo not given)	inactive
CCCCCCCCCCn1cc[n+](CCCCCCCCCC)c1C	71.1 µM (active)
O=C1CCCc2c1cc1ccc3cccc4ccc2c1c34	0.321 µM (active)
CNCc1cc(F)ccc1Oc1ccc(Cl)c(Cl)c1	1 µM (active)
O=C(Nc1cccc(C(F)(F)F)c1)c1cc(Br)cc(Br)c1O	56.4 µM (active)
NNc1nc(-c2ccccc2)cs1	0.651 µM (active)
CCc1cc(SCc2sc(-c3ccc(C(F)(F)F)cc3)nc2CN2CCN(c3ccc(OC)cc3)CC2)ccc1OCC(=O)O	inactive
C/C=C1/C(=O)C[C@H]2[C@@H]3CCC4=CC(=O)CC[C@]4(C)[C@H]3CC[C@]12C	39.8 µM (active)
Cc1cc(C2CCCCC2)n(O)c(=O)c1	inactive
CCCCN1CCCC[C@H]1C(=O)Nc1c(C)cccc1C	17.4 µM (active)
